A selection: hits, their analogues and other compounds. The true share with any hit is near 2.5%.
Cruzain noTriton: cruzain (T. cruzi) inhibition without detergent; actives 2.3% (n = 200,000); P25779; purified cruzain, Z-FR-AMC fluorescence, no detergent; Potency, µM, actives largely listed as inhibitors; note: nearly all actives have a fitted effect of over 40% in size
Target sequence (P25779 123-467 limits assumed): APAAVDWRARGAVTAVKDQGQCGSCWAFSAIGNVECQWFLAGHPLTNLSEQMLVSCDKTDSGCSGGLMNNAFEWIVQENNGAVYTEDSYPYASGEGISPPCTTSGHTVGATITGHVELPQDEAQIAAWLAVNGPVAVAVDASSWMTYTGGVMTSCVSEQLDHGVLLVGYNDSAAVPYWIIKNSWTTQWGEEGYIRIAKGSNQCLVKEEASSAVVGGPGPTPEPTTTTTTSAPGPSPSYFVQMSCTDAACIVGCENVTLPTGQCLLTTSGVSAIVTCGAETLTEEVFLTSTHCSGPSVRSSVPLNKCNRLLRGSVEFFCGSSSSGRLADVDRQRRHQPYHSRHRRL
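Purified cruzain at 1.5 nM, pre-incubated 15 min with compound at room temperature in 100 mM sodium acetate pH 5.5, 5 mM DTT, 0.00005% Triton X-100. Reaction started with 2 uM Z-FR-AMC; AMC fluorescence increase over 60 s gives rate.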
Cruzain Triton: cruzain (T. cruzi) inhibition with detergent; purified cruzain, Z-FR-AMC fluorescence, 0.01% Triton; Potency, µM, usual class: inhibitors; actives 0.43% (n = 200,000); note: nearly all actives have a fitted effect of over 40% in size
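Cysteine protease activity tested under reducing, mildly acidic conditions (100 mM sodium acetate pH 5.5, 5 mM DTT) plus 0.01% Triton X-100. Cruzain 1.5 nM; substrate Z-FR-AMC 2 uM; 15 min compound preincubation at room temperature.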
Numbers stand for hits; 0 = inactive; ? = inconclusive. Calls come from the whole dose curve; as a rule, active = well fitted curve in the direction sought with a large enough effect; inconclusive = small, poorly fitted or top-dose-only effect, or another doubt; inactive = no such curve, though single readings can be large; an effect the other way counts as inactive or inconclusive.

SMILES | Cruzain noTriton | Cruzain Triton
Cc1cc(C(=O)CSc2nncs2)c(C)n1-c1ccc2c(c1)OCO2 | ? | 0
O=C(NC1CCCCC1)N1CCC(c2nc3ccccc3[nH]2)CC1 | 0 | 0
COc1ccc(CCNC(=O)c2ccc3nc(-c4ccco4)c(-c4ccco4)nc3c2)cc1OC | 0 | 14µM
O=C(CCN1C(=O)/C(=C/C=C/c2ccccc2)SC1=S)Nc1cccnc1 | ? | 0
O=C(/C=C/c1ccccc1)Nc1ncn[nH]1 | 0 | 0
CNC(=O)C1CCC(Cn2c(=O)c3sccc3n(CC(=O)NCc3ccc(OC)cc3)c2=O)CC1 (configuration not stated) | 0 | 0
COc1ccccc1NC(=O)Cn1c(=O)n(-c2ccccc2Cl)c(=O)c2sc3ccccc3c21 | ? | 0
Cc1nn(-c2ccccc2)c(C)c1/C=N/NC(=O)CSc1nc2ccccc2c(=O)n1-c1ccc(Br)cc1 | 16µM | 0
CSc1nc(N2CCN(CCO)CC2)c2sc3nc(-c4ccco4)c4c(c3c2n1)CCC4 | 0 | 0
c1ccc(Cn2nnc3c(Nc4ccc5c(c4)OCO5)nc(C4CC4)nc32)cc1 | 16µM | 0
COc1ccc(C2NC(=O)N(C)C3=C2C(=O)N(c2cccc(C(=O)O)c2)C3)cc1 (configuration not stated) | 0 | 0
CC(C)(C[C@@]1(C)NC(=O)NC1=O)OCc1ccccc1 | 0 | 0
Cc1ccc(NC(=O)Cn2nc(-c3ccccc3)nc(Cc3ccc(Cl)cc3)c2=O)cc1 | 25.1µM | 0
Cc1c(Cl)ccc2sc(N3CCN(C(=O)CCS(=O)(=O)c4ccc(F)cc4)CC3)nc12 | 0 | 0
COc1ccc(-c2onc(C)c2C)cc1S(=O)(=O)NC1CCC(C)CC1 (configuration not stated) | 0 | 0
Cc1cccc(CNC(=O)c2ccc3c(c2)c(C)c(C)n3Cc2ccccc2)c1 | ? | 0
O=C1CCCC2=C1C(c1ccc(Br)cc1)c1c([nH]c(=S)[nH]c1=O)N2 (configuration not stated) | 16µM | 18µM
C=Cc1ccc(Cn2c(=O)n(-c3cccc(C)c3)c(=O)c3c2c2cc(C)ccc2n3C)cc1 | 25µM | 0
COc1cccc(/C=N/NC(=O)c2cccc([N+](=O)[O-])c2)c1OS(=O)(=O)c1ccccc1 | 0 | 0
C=CCn1c(=N)c(C(=O)NCCCOC)cc2c(=O)n3cccc(C)c3nc21 | ? | 32µM
Cc1ccc(NC(=O)Cn2c(-c3cncs3)nc3ccccc32)c(Br)c1 | ? | 0
Cc1ccc(NC(=O)CSc2nnnn2-c2ccc3c(c2)OCO3)cc1C | 25µM | 0
COc1ccc2cc(C(=O)NCc3ccc4c(c3)CCN4C(=O)c3ccc(F)cc3)[nH]c2c1 | 25µM | 0
O=C(CSC1=NCCN1)C1COc2ccccc2O1 (configuration not stated) | 1.26µM | 0
COc1ccc(CN=CC2=C(O)CNC2=O)cc1 | 0 | 0
SMILES | Cruzain noTriton | Cruzain Triton
COC(=O)c1ccc(NC(=O)CSc2nnc(COc3c(C)cccc3C)o2)cc1 | 25µM | 0
COc1ccc(OC)c2sc(NC(=O)c3ccc(Br)s3)nc12 | 16µM | 0
COc1ccccc1CNS(=O)(=O)c1cnc(N)nc1 | 0 | 0
COc1cc(C(=O)Nc2ccc(NC(=O)c3ccc(Br)cc3)cc2)cc(OC)c1OC | 0 | 0
CC1CCc2c(sc(NC(=O)C3c4ccccc4Oc4ccccc43)c2C#N)C1 (configuration not stated) | 0 | 0
Nc1ccc(-c2nc3c(Cl)c(N)ccc3[nH]2)cc1 | 31.6µM | ?
CCC(=O)NNc1ncnc2c1cnn2-c1ccc(C)c(Cl)c1 | 0 | 0
O=C(Cc1ccccc1)NC1CC(=O)N(c2ccccc2)C1 (configuration not stated) | 0 | 0
CCC[C@@H]1C[C@@]1(CCC)C(NC(=O)c1cccs1)c1ccc(Cl)cc1 (some centres not stated) | 0 | 0
COc1ccc(NC(=O)Cn2c(=O)oc3cc(S(=O)(=O)N4CCC(C)CC4)ccc32)c(OC)c1 | 0 | 0
COc1ccc(NC(=O)CN2C(=O)C3(SCC(=O)N3c3ccccc3)c3ccccc32)cc1Cl (configuration not stated) | 20µM | 0
CC(C)NC(=O)c1cc2c(Cl)nc3ccccc3c2s1 | 0 | 0
CCCCc1ccc(NC(=O)OC)cc1 | 0 | 0
O=C(COc1ccccc1)NC(=S)Nc1ccc2c3c(cccc13)CC2 | ? | 0
COc1ccc(-c2noc(CSc3nnc(C)n3-c3ccc(F)cc3)n2)cc1 | 0 | 0
CCN(CC)S(=O)(=O)c1ccc2c(c1)N(CC(=O)N1CCN(c3cccc(Cl)c3)CC1)C(=O)CO2 | ? | 0
CCCCCSc1nnc2c(n1)OC(CC)Nc1ccc(Br)cc1-2 (configuration not stated) | 0 | 0
Cc1cc(C)cc(NC(=O)c2sc3nc4n(c(=O)c3c2C)N=C(c2ccccc2)CS4)c1 | 0 | 0
CCc1ccc(NC(=O)C(NS(=O)(=O)c2cccs2)C(C)C)cc1 (configuration not stated) | 0 | 0
CCOc1ccccc1C(=O)Nc1c(NC)c2ccccc2oc1=O | 0 | 0
C=C(CO)C1Cc2c(ccc3c2OC2COc4cc(OC)c(OC)cc4C2C3=O)O1 (configuration not stated) | ? | 0
OC[C@@H]1[C@@H](c2ccc(Cl)cc2)C(c2ccc(F)cc2)=NN1c1ccccc1 | 25µM | 0
COc1cccc(Cn2c(=O)c(-c3cccc(C#N)c3)nc3cnc(Nc4ccccc4)nc32)c1 | 0 | 0
CCOC(=O)c1c(NC(=O)C2c3ccccc3Oc3ccccc32)sc2c1CCC(CC)C2 (configuration not stated) | 0 | 0
Cc1nn(-c2ccccc2)c(C)c1/C=N/Nc1nc2ccccc2[nH]1 | 25µM | ?
SMILES | Cruzain noTriton | Cruzain Triton
COc1ccc(C2=CC(c3ccc(OC)c(OC)c3)NC(=S)N2)cc1 (configuration not stated) | 0 | 0
COc1ccc(-n2cc(C(=O)Oc3cc(C)cc(C)c3)c3ccccc3c2=O)cc1 | 0 | 0
Cc1ccc(SCc2cc(=O)[nH]c(/N=C(\N)Nc3ccccc3Sc3ccccc3)n2)cc1 | 12.6µM | 0
O=C1CS(=O)(=O)C2(C(=O)N(Cc3ccccc3)c3ccccc32)N1c1ccccc1 (configuration not stated) | ? | 0
CCOC(=O)c1sc(NC(=O)COC(=O)CNC(=O)c2ccco2)c(C(=O)OCC)c1C | ? | 0
COc1ccc(C)cc1NC(=O)NCc1ccc2c(c1)CCN2C(=O)c1ccccc1 | 20µM | 0
Nc1cccc(-c2nc3ccc(N)cc3s2)c1 | 0 | 0
O=C(/C=C/c1ccco1)N/C(=C\c1ccccc1)C(=O)NCCc1nc2ccccc2[nH]1 | 0 | 0
Cc1ccc(C(=O)OCC(=O)c2c[nH]c3ccccc23)cc1 | ? | 0
COc1cc(/C=C(\C#N)c2nc3ccc(C)cc3[nH]2)c([N+](=O)[O-])cc1OC | ? | 0
COc1ccc(/C=N/N(C(C)=O)c2nc(-c3ccc(C)cc3)cs2)cc1 | 0 | 0
N#C/C(=C\c1ccc(-c2ccc([N+](=O)[O-])cc2Br)o1)C(=O)N1CCN(c2ccccc2)CC1 | 12.6µM | 0
O=C(/C=C/c1ccccc1Cl)NC(=S)Nc1ccccc1C(=O)NC1CCCCC1 | 4µM | 0
CN1C(=O)c2ccccc2Sc2ccc(NC(=O)N3CCN(c4ccc(F)cc4)CC3)cc21 | ? | 0
COc1ccc(CCNS(=O)(=O)c2ccc(F)c(C(=O)Nc3ccc(Cl)cc3)c2)cc1OC | 0 | 0
Cc1ccc2c(CNCc3cccs3)c(C(=O)O)n(Cc3ccc(F)cc3)c2c1 | ? | 0
COCCOC(=O)C1=C(C)NC(SCC(=O)NC(C)(C)C)=C(C#N)C1c1ccco1 (configuration not stated) | 0 | 0

Screens: PubChem BioAssay, National Center for Advancing Translational Sciences (NCATS)
